Experimental data as given in ChEMBL document CHEMBL3433997, “St. Jude Leishmania screening dataset” (2016).

Tests used:
Format in all cases: functional
[1] = target: Solute carrier family 2, facilitated glucose transporter member 1 (Homo sapiens) (UniProt P11166); experiment: ST_JUDE_LEISH: Cytotoxicity at 2uM final concentration against transgenic Leishmania Mexicana promastigotes LmGLUT1 that are glucose transport deficient and complemented with the human glucose transporter GLUT1. Activity is measured by DNA content using SYBR green in vitro
[2] = target: Hexose transporter 1 (Plasmodium falciparum) (UniProt O97467); experiment: ST_JUDE_LEISH: Cytotoxicity at 2uM final concentration against transgenic Leishmania Mexicana promastigotes LmPfHT that are glucose transport deficient and complemented with the Plasmodium falciparum hexose transporter. Activity is measured by DNA content using SYBR green in vitro
[3] = target: Glucose transporter (Leishmania mexicana) (UniProt O61059); experiment: ST_JUDE_LEISH: Cytotoxicity at 2uM final concentration against transgenic Leishmania Mexicana promastigotes LmGT2 that are glucose transport deficient and complemented with the L. Mexicana glucose transporter 2. Activity is measured by DNA content using SYBR green in vitro

Solute carrier family 2, facilitated glucose transporter member 1 (Homo sapiens), sequence (P11166 whole entry): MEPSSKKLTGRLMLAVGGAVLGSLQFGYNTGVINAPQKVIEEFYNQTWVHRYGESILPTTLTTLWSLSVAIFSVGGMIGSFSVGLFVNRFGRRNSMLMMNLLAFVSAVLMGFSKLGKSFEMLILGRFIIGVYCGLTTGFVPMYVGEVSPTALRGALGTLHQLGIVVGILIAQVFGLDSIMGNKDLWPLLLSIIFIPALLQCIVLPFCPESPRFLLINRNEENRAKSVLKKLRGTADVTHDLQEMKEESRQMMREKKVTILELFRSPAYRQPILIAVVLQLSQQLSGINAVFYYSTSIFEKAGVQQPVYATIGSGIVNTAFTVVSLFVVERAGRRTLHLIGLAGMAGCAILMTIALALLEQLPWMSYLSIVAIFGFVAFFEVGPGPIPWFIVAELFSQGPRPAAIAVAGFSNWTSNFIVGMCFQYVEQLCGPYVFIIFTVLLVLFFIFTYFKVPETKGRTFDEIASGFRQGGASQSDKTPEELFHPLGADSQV

Q: With `O=C(Nc1ccc(Cl)c(C(F)(F)F)c1)Nc1ccc(Cl)c(C(F)(F)F)c1` as the compound, how does the inhibition [1] read?
A: The inhibition was 0.91%.

Q: What about the inhibition [2] of the same compound?
A: The inhibition was 1.04%.

Q: What about the inhibition [3] of the same compound?
A: The inhibition was 2.07%.

Q: What does the source list for `O=C(Nc1ccc(Cn2ncc(N3CCCNCC3)c(Cl)c2=O)cc1)Nc1ccc(F)cc1[N+](=O)[O-]`?
A: inhibition [1]: 10.2%; inhibition [2]: 11.4%; inhibition [3]: 5.42%

Q: Which inhibition [1] does the source give for `CN(C)CCCNc1ncnc2c1[nH]c1ccc(Cl)cc12` here?
A: Its inhibition is 1.91%.

Q: What about the inhibition [2] of the same compound?
A: Its inhibition is 3.62%.

Q: What about the inhibition [3] of the same compound?
A: Its inhibition is 1.6%.

Q: With `Cc1cc(N(C)C)nc(Nc2ccc(NC(=O)c3c(F)cccc3F)cc2)n1` as the compound, how does the inhibition [1] read?
A: Its inhibition is 6.1%.

Q: And the inhibition [2]?
A: The inhibition was 6.29%.

Q: And the inhibition [3]?
A: The inhibition was -2.85%.

Q: Which results are given for `O=C(Nc1ccc(-c2ccccc2)cc1)Nc1cccc(Cn2ncc(N3CCCNCC3)c(Cl)c2=O)c1`?
A: inhibition [1]: 1.74%; inhibition [2]: 0.84%; inhibition [3]: 0.04%

Q: How did the inhibition [1] turn out when `CC(C)c1ccc(CN2CCC(NC(=O)c3ccc(-c4ccccc4F)s3)CC2)cc1` was run?
A: The inhibition was 0.51%.

Q: What about the inhibition [2] of the same compound?
A: The inhibition was 0.39%.

Q: And the inhibition [3]?
A: Its inhibition is -1.39%.

Q: Which inhibition [1] does the source give for `CN(C)CC1c2[nH]c3ccccc3c2CCN1C(=O)Nc1ccc(Cl)c(Cl)c1` (centres undefined) here?
A: Its inhibition is 5.56%.

Q: And the inhibition [2]?
A: Its inhibition is 7.79%.

Q: What about the inhibition [3] of the same compound?
A: Its inhibition is 5.8%.

Q: What does the source list for `CCn1c(-c2nonc2N)nc2c(-c3cccc(NC(=O)NC45CC6CC(CC(C6)C4)C5)c3)ncc(OCCCN)c21`?
A: inhibition [1]: 2.53%; inhibition [2]: 1.83%; inhibition [3]: 2.53%

Q: For `CCOc1cc(C(=O)N[C@@H](Cc2ccccc2)[C@H](O)CNCc2cc(OC)cc(OC)c2)cc(N2CCCS2(=O)=O)c1`, which inhibition [1] is on record?
A: Its inhibition is -0.26%.

Q: What about the inhibition [2] of the same compound?
A: Its inhibition is -0.9%.

Q: And the inhibition [3]?
A: Its inhibition is 1.04%.

Q: For `Cc1cc(CNCCCCCCCNCc2cccc([N+](=O)[O-])c2)ccc1O`, which inhibition [1] is on record?
A: The inhibition was 2.48%.

Q: What about the inhibition [2] of the same compound?
A: The inhibition was 1.23%.

Q: What about the inhibition [3] of the same compound?
A: The inhibition was -1.43%.

Q: Which results are given for `O=c1c(NCCCN(Cc2ccc(F)cc2)c2ccccn2)c(NCc2cccnc2)c1=O`?
A: inhibition [1]: 1.33%; inhibition [2]: 1.81%; inhibition [3]: 1.65%

Q: With `O=C(N/C=N/c1cc([N+](=O)[O-])c(-c2ccncc2)n1-c1ccccc1)c1cccc(O)c1` as the compound, how does the inhibition [1] read?
A: The inhibition was 0.21%.

Q: What about the inhibition [2] of the same compound?
A: The inhibition was 0.41%.

Q: What about the inhibition [3] of the same compound?
A: The inhibition was 0.38%.

Q: Which results are given for `Cc1cc(C2NC(=O)c3ccccc3N2)c(C)n1-c1ccc2c(c1)OCO2` (centres undefined)?
A: inhibition [1]: 4.98%; inhibition [2]: 3.59%; inhibition [3]: 4.51%

Q: With `CCCCc1ccc(-c2ccc(-c3c(C)[nH]c(C)c(Br)c3=O)cn2)cc1` as the compound, how does the inhibition [1] read?
A: Its inhibition is 2.88%.

Q: And the inhibition [2]?
A: The inhibition was 3.53%.

Q: What about the inhibition [3] of the same compound?
A: The inhibition was 1.52%.

Q: How did the inhibition [1] turn out when `COc1ccc(Oc2ccccc2CNCC2CCN(CC3CCCCC3)CC2)cc1` was run?
A: Its inhibition is 6.31%.

Q: What about the inhibition [2] of the same compound?
A: Its inhibition is -1.98%.

Q: What about the inhibition [3] of the same compound?
A: The inhibition was 2.13%.

Q: With `COc1ccc(NC(=O)Nc2ccc(-c3ccccc3)cc2Cl)cc1N1CCN(C)CC1` as the compound, how does the inhibition [1] read?
A: Its inhibition is 12%.

Q: And the inhibition [2]?
A: The inhibition was 11.8%.

Q: And the inhibition [3]?
A: Its inhibition is 3.58%.

Q: How did the inhibition [1] turn out when `CS(=O)(=O)Cc1ccc(Nc2ncc(Cl)c(Nc3cccnc3C(N)=O)n2)cc1` was run?
A: The inhibition was 28.2%.

Q: What about the inhibition [2] of the same compound?
A: Its inhibition is 32.1%.

Q: And the inhibition [3]?
A: The inhibition was 23%.

Q: Which results are given for `O=C(NCc1ccc(Cl)c(Cl)c1)c1ccc(-c2nc3ccc(F)cc3[nH]2)cc1`?
A: inhibition [1]: 12.4%; inhibition [2]: 11.1%; inhibition [3]: 11.6%

Q: Which results are given for `Cc1sc(NC(=O)Cc2cccc(C(F)(F)F)c2)nc1-c1cccc(Cl)c1`?
A: inhibition [1]: 9.6%; inhibition [2]: 8.91%; inhibition [3]: 8.34%

Q: How did the inhibition [1] turn out when `CC(C)(C)c1ccc2nccc(Nc3cccc(O)c3)c2c1` was run?
A: Its inhibition is 2.99%.

Q: And the inhibition [2]?
A: The inhibition was 2.35%.

Q: And the inhibition [3]?
A: The inhibition was 2.33%.

Q: How did the inhibition [1] turn out when `COC(=O)c1ccccc1COc1ccc(CC2(NC(=O)[C@H](Nc3ccc(C#N)c4ccccc34)C(C)(C)C)CCCC2)cc1` was run?
A: The inhibition was 4.44%.

Q: What about the inhibition [2] of the same compound?
A: The inhibition was 4.29%.

Q: And the inhibition [3]?
A: The inhibition was 2.22%.

Q: `Cc1cccc2nc(-c3ccc(-c4ccc(CN5CCCC5CN)cc4)cc3)[nH]c12` (centres undefined) was tested. Which inhibition [1] did it give?
A: Its inhibition is 6.95%.

Q: And the inhibition [2]?
A: Its inhibition is 6.96%.

Q: What about the inhibition [3] of the same compound?
A: Its inhibition is 4.26%.

Q: With `CC1CCCC(NC(=O)CCOc2ccccc2)C1` (centres undefined) as the compound, how does the inhibition [1] read?
A: Its inhibition is 7.23%.

Q: What about the inhibition [2] of the same compound?
A: The inhibition was 6.34%.

Q: And the inhibition [3]?
A: Its inhibition is 6.88%.

Q: Which results are given for `O=C(c1ccc(Cl)cc1)N1CCOC(CCN2CCC(c3ccccc3)CC2)(c2ccc(Cl)c(Cl)c2)C1` (centres undefined)?
A: inhibition [1]: 0.85%; inhibition [2]: -0.89%; inhibition [3]: -0.89%

Q: Which inhibition [1] does the source give for `COc1ccc(CC2(CO)CCN(Cc3ccc(O)c(Cl)c3)CC2)cc1` here?
A: The inhibition was 9.35%.

Q: What about the inhibition [2] of the same compound?
A: The inhibition was 7.92%.

Q: What about the inhibition [3] of the same compound?
A: Its inhibition is 5.84%.

Q: With `Cc1cc(N)ncc1-c1ccc(NC(=O)Nc2cc(C(F)(F)F)ccc2F)cc1` as the compound, how does the inhibition [1] read?
A: The inhibition was 2.41%.

Q: And the inhibition [2]?
A: Its inhibition is 2.25%.

Q: What about the inhibition [3] of the same compound?
A: The inhibition was 1.43%.

Q: How did the inhibition [1] turn out when `Cc1ccc(S(=O)(=O)N2CCN(C(=O)c3cc(-c4cccs4)n[nH]3)CC2)c(C)c1` was run?
A: The inhibition was 2.83%.

Q: What about the inhibition [2] of the same compound?
A: Its inhibition is 2.34%.

Q: What about the inhibition [3] of the same compound?
A: Its inhibition is -0.33%.

Q: With `CN(c1ccc2c(c1)nc(Nc1cc(C(C)(C)C)on1)n2C)c1ccnc(Nc2ccc(CS(C)(=O)=O)cc2)n1` as the compound, how does the inhibition [1] read?
A: Its inhibition is -1.02%.

Q: And the inhibition [2]?
A: Its inhibition is 0.41%.

Q: And the inhibition [3]?
A: Its inhibition is -1.74%.

Q: `Cc1cc2c(cc1Cl)N(C(=O)Nc1cc(F)cc(-c3cncnc3)c1)CC2` was tested. Which inhibition [1] did it give?
A: The inhibition was 9.04%.

Q: What about the inhibition [2] of the same compound?
A: The inhibition was 5%.

Q: What about the inhibition [3] of the same compound?
A: The inhibition was 2.7%.

Q: Which inhibition [1] does the source give for `O=C(c1ccc([N+](=O)[O-])o1)N1CCN(c2ccccc2)CC1` here?
A: The inhibition was 3.6%.

Q: What about the inhibition [2] of the same compound?
A: The inhibition was 1.95%.

Q: What about the inhibition [3] of the same compound?
A: The inhibition was 1.09%.

Q: Which results are given for `CCN(CC)CCOc1ccc(C(O)(C#CC(O)(c2ccc(C)cc2)c2ccc(OCCN(CC)CC)cc2)c2ccc(C)cc2)cc1` (centres undefined)?
A: inhibition [1]: 7.79%; inhibition [2]: 8.63%; inhibition [3]: 1.02%

Q: Which results are given for `Cc1cc(N2CCC(NS(=O)(=O)c3ccccc3)CC2)nc(Nc2cccc(C#N)c2)n1`?
A: inhibition [1]: 44.5%; inhibition [2]: 41.9%; inhibition [3]: 45.6%

Q: Which inhibition [1] does the source give for `CCCCCCCN1CC[C@@H](C[C@H](N)Cc2ccnc3ccc(OC)cc23)[C@@H](CC)C1` here?
A: The inhibition was 0.24%.

Q: And the inhibition [2]?
A: The inhibition was -1.97%.

Q: What about the inhibition [3] of the same compound?
A: The inhibition was 0.03%.
